# Screening results deposited in PubChem by several laboratories.
# Shown are actives, neighbours in structure and some others; about 0.64% of the full set was active somewhere.
# Ec RNAP inh: Escherichia coli RNA polymerase inhibition | P0A8V2 | E. coli RNA polymerase, fluorescence transcription assay | inhibition, %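 (tested at 10 µM)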 | 0.2% of 62,000 active; in the data active = inhibition above about 20%;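 note: 0% = enzyme without compound and 100% = no enzyme blank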
# MT1-MMP txn act: activates MT1-MMP transcription | HT1080 MT1-MMP promoter luciferase reporter, luminescence, overnight; stronger effect = higher value | activation factor at 10 µM | 0.16% of 86,000 active | AID 750;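 active = activation factor of at least 2 for MT1-MMP transcription at 10 µM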
# LYP act: LYP (human) phosphatase activation. AID 697. 0.11% of 96,000 active. activation, % at 2 µM. Q9Y2R2. recombinant LYP, DiFMUP fluorescence; 0 = plate median, 100 = signal doubled;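 active = activation at 2 µM above a set limit, the mean plus 5 SD, cut at about 37% in these data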
# sEH act: increases human soluble epoxide hydrolase activity; P34913; purified human sEH enzymatic activity, activator screen; activation, % at 2 µM; 0.04% of 91,000 active; AID 717; in the data active = activation above about 37%
# Target sequence (P34913 whole entry, looked up): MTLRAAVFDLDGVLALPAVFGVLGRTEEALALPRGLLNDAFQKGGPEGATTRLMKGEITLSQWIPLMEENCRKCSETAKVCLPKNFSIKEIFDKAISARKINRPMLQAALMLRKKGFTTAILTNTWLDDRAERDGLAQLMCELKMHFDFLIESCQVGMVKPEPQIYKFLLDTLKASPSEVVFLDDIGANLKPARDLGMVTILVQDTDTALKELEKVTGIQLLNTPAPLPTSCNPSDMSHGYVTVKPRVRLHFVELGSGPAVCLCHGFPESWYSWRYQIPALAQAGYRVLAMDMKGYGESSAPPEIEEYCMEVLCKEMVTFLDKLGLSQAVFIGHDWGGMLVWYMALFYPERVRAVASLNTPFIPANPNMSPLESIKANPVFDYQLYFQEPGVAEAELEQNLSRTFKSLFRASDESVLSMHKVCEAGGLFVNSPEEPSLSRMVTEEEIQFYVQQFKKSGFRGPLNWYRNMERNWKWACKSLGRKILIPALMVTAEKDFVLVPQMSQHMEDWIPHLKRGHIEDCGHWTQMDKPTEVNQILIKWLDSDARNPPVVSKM
# LYP inh 2: LYP (human) phosphatase inhibition | recombinant LYP catalytic domain, DiFMUP fluorescence | inhibition, % at 2 µM | 0.21% of 96,000 active;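 active = inhibition at 2 µM at or above a set limit, the screen mean plus 3 SD, cut at about 24% in these data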;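 note: 0% = DMSO with enzyme and 100% = enzyme fully blocked by orthovanadate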
# sEH inh: blocks human soluble epoxide hydrolase activity. recombinant human sEH enzymatic activity assay. inhibition, % at 2 µM. 0.34% of 91,000 active; in the data active = inhibition above about 80%
# * marks the source's active call; other numbers are inactive results; . = no result shown.
SMILES,Ec RNAP inh,MT1-MMP txn act,LYP act,sEH act,LYP inh 2,sEH inh
Cc1nn(C)cc1/C=C/C(=O)c1cccs1,.,2.5*,-1.6,-0.6,3.2,3.1
O=C(O)CCCN1C(=O)/C(=C/c2ccc(-c3nc4ccccc4s3)o2)SC1=S,.,.,-38.0,-4.9,41.2*,5.0
CCC(=O)c1ccc(N2CCCC2)c(F)c1,.,1.4,-6.0,38.7*,5.6,-38.7
COc1ccccc1OCC(=O)Nc1ccc(S(=O)(=O)Nc2nc(C)cc(C)n2)cc1,20.7*,1,-8.7,-2.3,8.0,3.0
c1ccc2c(-c3nc(-c4ccncc4)no3)cccc2c1,3.1,1.5,-2.7,-2.4,1.0,-1.9
COC(=O)c1ccc(S(=O)(=O)N2C3CCC2CC(NC(=O)NC2CCCCC2)C3)cc1 (configuration not stated),6.3,1.3,-1.3,-98.0,1.9,98.0*
CCOC(=O)C1=C(COc2ccccc2)NC(=O)NC1c1ccc(C#N)cc1 (configuration not stated),.,1.1,.,.,.,.
COc1ccc2[nH]c3nc(SCC(=O)NNC(=O)c4ccc(OC)c(OC)c4)nnc3c2c1,.,.,-11.9,-8.5,14.1,9.6
COC(=O)c1cc(-c2ccccc2)n(CCNC(=O)CCCCCN2C(=O)NC(c3ccc(-c4ccccc4)cc3)C(C(=O)OCc3ccccc3)=C2C)c1C (configuration not stated),.,1.2,.,.,.,.
COc1ccc(CNC(=O)[C@H](C)[C@H]2C[C@]2(C)[C@H](NC(=O)OCc2ccccc2)c2ccccc2)cc1OC,.,1.2,.,.,.,.
Cc1ccc2c(Cl)cc(Cl)c(OCC(=O)NCc3ccco3)c2n1,.,1.3,-28.0,-4.4,30.3*,4.0
COc1ccc(-c2cc(-c3ccc(OC)c(OC)c3)n[nH]2)c(O)c1,.,2*,-6.2,5.1,5.3,-6.4
Cc1ccc(NC(=O)NCCCc2ccccc2)cc1,.,.,-2.1,-83.1,4.1,83.4*
CCOc1ccc(NC(=O)NCCN2C(C)CCCC2C)cc1 (configuration not stated),3.5,1.1,2.0,3.3,-2.1,-1.9
COc1cc(NC(=O)c2cc3sccc3n2C)cc(OC)c1,9.3,2.1*,-11.9,11.2,8.2,-10.7
Cc1ccc2c(c1)nnn2C1CCN(C(=O)NC23CC4CC(CC(C4)C2)C3)CC1,12.6,0.9,9.6,-84.9,-7.4,84.8*
COC(=O)CNC(=O)C1(C)C=CC2(CCCCC2)N1C(=O)OC (configuration not stated),.,1,.,.,.,.
Cc1noc(C)c1S(=O)(=O)N1CCCC(C(=O)NCCC2=CCCCC2)C1 (configuration not stated),3.8,1,-10.5,-70.2,8.7,70.8
CN1CCn2c1nc(N1CCOCC1)nc2=O,1.9,1.2,-33.3,-5.8,30.8*,5.9
CCn1c(C)nc2cc(C(=O)OC(C(F)(F)C(F)F)C(F)(F)C(F)F)ccc21,8.6,2.2*,3.3,15.5,-0.7,-18.4
Cc1ccc(O)c(-c2cc(-c3cccc(F)c3)n[nH]2)c1,.,2.1*,24.8,-4.8,-22.4,5.5
Cn1cc(-c2nnc(-c3ccccc3)o2)c2ccccc21,.,2.3*,-5.1,-4.9,7.5,7.5
COCCNC(=O)c1ccc2c(c1)NC(=O)CS2,2.9,1.1,-3.8,-4.8,1.8,1.7
COC(=O)c1ccc(C(NC(=O)OCc2ccccc2)/C(C)=C/[C@@H](C)CO)cc1 (some centres not stated),.,1.1,.,.,.,.
CCc1nc2oc3cc(OC)ccc3c(=O)c2c(=O)n1-c1ccccc1,.,1.2,-2.0,10.4,0.9,-9.0
SMILES,Ec RNAP inh,MT1-MMP txn act,LYP act,sEH act,LYP inh 2,sEH inh
COc1ccccc1OCC(=O)Nc1ccc(S(=O)(=O)NC(C)=O)cc1,7.3,1.1,1.9,.,-4.8,.
CCOc1ccc(NC(=O)c2ccc(F)c(S(=O)(=O)N3CCN(c4ccccn4)CC3)c2)cc1,6.8,1.3,-2.2,-85.8,0.5,85.9*
CCOC(=O)CC(=O)CSc1nc2ccc(C)cc2cc1C#N,9.3,1.5,-10.4,8.6,8.1,-7.1
CCc1ccc2c(c1)[C@]1(C(=O)N2)[C@@H]2C(=O)N(Cc3ccccc3)C(=O)[C@@H]2[C@@H]2CCCN21,8.8,1.2,5.0,-10.3,-7.8,7.7
COC(=O)c1ccc(C(NC(=O)OCc2ccccc2)/C(F)=C/[C@@H](C)C(=O)NCc2nn(-c3ccccc3)nc2C)cc1 (some centres not stated),.,1.5,.,.,.,.
CCOc1ccc(-c2nnc(-c3ccco3)o2)cc1OCC,7.6,2.1*,5.3,0.7,-7.2,-1.3
